Screens deposited in PubChem by National Center for Advancing Translational Sciences (NCATS).
Hits are enriched below; roughly 9.9% of the tested compounds scored in any of these assays.
KB-3-1 tox: KB-3-1 parental cell cytotoxicity; KB-3-1 viability, CellTiter-Glo ATP luminescence, 72 h; Potency, µM (series often up to 46.1 µM), actives largely listed as cytotoxic; hit rate 1.4% among 400,000; AID 1347075; also: potency is read from the fitted curve at half-maximal effect; % is scaled to controls: 0 for no effect and ±100 for the full control effect; nearly all actives have a fitted effect of over 60% in size
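KB-3-1 cells, DMEM (no phenol red) + 10% FBS; compound by pin transfer, 72 h, 37 °C. Readout: CellTiter-Glo luminescence after 10 min. Data normalized, curve-fitted.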
MCF10A rerep: DNA re-replication induction in MCF 10a cells; MCF 10A DNA re-replication, Hoechst nuclear intensity, 48 h; hit rate 2.9% among 350,000; Potency, µM (top dose mostly 46.1 µM), for inactives: at the highest dose activity, positive = re-replication, hits mostly activators; also: potency is read from the fitted curve at half-maximal effect; % of control where 0% means no effect; nearly all actives have a fitted effect of over 50% in size
SW480 rereplic: induces DNA re-replication in SW480 colon adenocarcinoma cells; SW480 DNA re-replication, Hoechst DNA content imaging, 48 h; Potency, µM (series often up to 46.1 µM), inactives show at the top dose re-replication activation, most hits filed as activators; hit rate 1.8% among 340,000; AID 624297; also: potency is read from the fitted curve at half-maximal effect; % of control where 0% means no effect; nearly all actives have a fitted effect of over 55% in size
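Image-based DNA-content assay: after two days of treatment, nuclei were labelled with the DNA dye Hoechst and imaged, and hits were compounds raising the count of nuclei showing high fluorescence intensity.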
IL-1B inflam inh: inhibitors of inflammasome signaling (IL-1 beta secretion). activity change, % at 57.5 µM. hit rate 4.7% among 360,000. THP-1 LPS/ATP IL-1B secretion, AlphaLISA, 16 h; stronger effect = lower value; in the data active = activity change below about -50%; inconclusive = mostly about -30% to -49%; also: % is scaled to controls: 0 for no effect and ±100 for the full control effect
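THP-1 cells pretreated 1 hr with compounds (up to 57.5 uM final), then stimulated with LPS (250 ng/mL final) plus ATP (1.25 mM final); secreted IL-1B measured by AlphaLISA after 16 hr, decreased signal indicating inhibition.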
KB-V1 MDR tox: KB-V1 MDR subline cytotoxicity; Potency, µM (top dose mostly 46.1 µM), usual class: cytotoxic; hit rate 3.4% among 400,000; KB-V1 MDR cells viability, CellTiter-Glo, 72 h; also: potency is read from the fitted curve at half-maximal effect; % is scaled to controls: 0 for no effect and ±100 for the full control effect; nearly all actives have a fitted effect of over 60% in size
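KB-V1 cells (P-gp-expressing MDR subline of KB-3-1) in phenol-red-free DMEM with 10% FBS were exposed to library compounds over a concentration series for 72 h at 37 degrees C. Viability read by CellTiter-Glo luminescence; concentration-effect curves fitted after normalization.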
Active calls of the source: *; i = inactive; ? = inconclusive; . = no result shown; [ ] = another dose, or the depositor's remark. Unless noted, calls follow the shape of the dose curve; as a rule, active = well fitted curve in the direction sought with a large enough effect; inconclusive = small, poorly fitted or top-dose-only effect, or another doubt; inactive = no such curve, though single readings can be large; an effect the other way counts as inactive or inconclusive.

SMILES | KB-3-1 tox | MCF10A rerep | SW480 rereplic | IL-1B inflam inh | KB-V1 MDR tox
O=C(Nc1cccc(F)c1)c1ccc2oc(=O)n(Cc3ccccc3)c2c1 | i | . | . | . | i
Cc1cn([C@H]2C[C@H](O)[C@@H](CCC(=O)NCCc3cccs3)O2)c(=O)[nH]c1=O | i | . | . | -11 | i
CCCCCCCCCCCCCCCC[N+](C)(C)Cc1ccc(F)cc1 | ? | 15µM* | ? | -74* | i
CCN(C[C@H]1N[C@@](Cc2ccccc2)(C(=O)OC)[C@H]2C(=O)N(Cc3ccccc3)C(=O)[C@@H]12)C(=O)Nc1ccc(C(F)(F)F)cc1 | ? | ? | -15%[9.22 µM] | ? | ?
COc1ccc(NC(=O)c2cc3ccccc3o2)c(OC)c1 | i | . | . | . | i
CCCCC12CN3CC(C)(CN(C1)C3c1c[nH]c3ccccc13)C2=O (centres undefined) | i | . | . | . | i
COc1cccc(CNc2nc3cc(-c4ccc(C)cc4)sc3c(=O)n2C)c1OC | ? | . | . | 85 | 12µM*
CCCCCN(C(=O)CCC(=O)OCC(=O)c1ccc(C(C)CC)cc1)c1c(N)n(CCCC)c(=O)[nH]c1=O (centres undefined) | i | ? | 3% | -68* | i
Cc1ccc(C)c(OCC(=O)Nc2ccc(S(=O)(=O)Nc3onc(C)c3C)cc2)c1 | i | -26% | -21% | 12 | i
Cc1ccc(C)c(N2CCN(C(=O)c3cn(CC(C)C)c(=O)c4c3c3ccccc3n4C)CC2)c1 | i | . | . | . | ?
CCN1CCN(CCCNC(=O)c2cc3cc4ccc(OC)cc4nc3o2)CC1 | i | ? | ? | -85* | ?
O=c1[nH]c2ccc(Cl)cc2c(-c2ccccc2)c1N1CCN(c2ccccn2)CC1 | i | 24% | ? | 19 | 13µM*
Cc1c(C(=O)Nc2ccc3c(c2)OCCO3)sc2ncnc(N3CCCCC3C)c12 (centres undefined) | 18µM* | ? | -20% | ? | ?
O=C(C1CCN(S(=O)(=O)c2cccc3cccnc23)CC1)N1CCN(c2ccc(Cl)cc2)CC1 | i | -18% | -8% | 13 | i
COc1ccc(Cn2cc(F)c(=O)n(CCC(C)C)c2=O)cc1[N+](=O)[O-] | i | 2% | -1% | -7 | ?
COc1ccccc1CNC(=O)c1cccc(S(=O)(=O)N2CCN(c3ccc(F)cc3)CC2)c1 | i | 5% | 6% | -7 | i
N#CC1=C(N)Oc2cc(N)ccc2C1c1ccccc1Cl (centres undefined) | ? | ? | ? | 46 | i
Cc1nc2nc(C)c(CCC(=O)NCCc3ccccc3)c(C)n2n1 | i | . | . | . | ?
Cc1ccc(C(=O)N(Cc2ccccc2)C(C)(C)C)cc1C | i | 23µM* | -3% | -7 | i
CCOCCCNC(=O)Cn1nc(CC)n2c(cc3c(OC)cccc32)c1=O | i | . | . | . | i
CCOc1ccc(CCN2C(=S)N([C@@H](Cc3ccc(O)cc3)CN3CCCC3CN3C(=S)NC[C@@H]3Cc3ccc(O)cc3)C[C@@H]2CC(C)C)cc1 (some centres undefined) | ? | ? | -2% | -69* | i
O=c1[nH]c2nc(Br)[nH]c(=O)c2[nH]1 | i | -3% | -2% | 16 | i
Cc1ccc(-c2csc(NC(=O)CCNC(=O)c3ccccc3Cl)n2)cc1 | i | ? | 4% | -53* | i
CCN(CC)CCN1C(=O)C(O)=C(C(C)=O)C1c1ccccc1[N+](=O)[O-] (centres undefined) | i | 21µM* | ? | 17 | ?
N#CC(Cc1ccccc1OC(F)F)c1nc2ccccc2[nH]1 (centres undefined) | ? | 1% | 7% | -6 | ?
SMILES | KB-3-1 tox | MCF10A rerep | SW480 rereplic | IL-1B inflam inh | KB-V1 MDR tox
COc1ccccc1N1CCN(CCS(=O)(=O)c2cc(Cl)ccc2Cl)CC1 | i | . | . | -4 | i
O=C(NC(=S)N1CCOCC1)c1cn(-c2ccccc2)nc1-c1ccc(F)cc1 | i | 9% | 10% | -25 | 21µM*
COCCN(C(=O)c1csnn1)C(C(=O)NC1CCCCC1)c1ccccc1F (centres undefined) | i | 7% | -72% | -17 | i
NNC(=O)COc1ccc(-c2n[nH]c(C(F)(F)F)c2-c2ccc(Br)cc2)c(O)c1 | i | 18µM* | -79% | 19 | i
N#Cc1c(N2CCOCC2)nsc1-c1ccccc1 | 10µM* | -3% | -27% | -15 | ?
Cc1c(Cl)cccc1NC(=O)CN1C(=O)COc2ccc(S(=O)(=O)Nc3ccccc3)cc21 | i | . | . | . | i
O=C(Nc1ccc(Br)cc1F)C1CCN(c2nc3ccccc3[nH]2)CC1 | i | . | . | . | i
